Outcome data for 20 compounds are collected here from PubChem BioAssay (EPA / NIEHS).

Each structure is given as a SMILES string. Results filed as inconclusive are left out. Active and inactive are the calls of the source. How the source made its calls, unless noted: active means hit-call score of the fitted dose curve at least 0.9, where 1 is the maximum; inconclusive means response in the unintended direction; inactive means score below 0.9.

One test can be described thus: CCTE_Harrill_HTTr_Apoptosis_MCF7: CCTE's 6-hour Apoptosis Assessment for the High-Throughput Transcriptomics (HTTr) Platform, in MCF-7 cells cultured in DMEM + 10% fetal bovine serum, Harrill Lab (AID 2284011; active means hit-call score of the fitted dose curve at least 0.9, where 1 is the maximum; inactive means score below 0.9). In outline:
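Read-out: CellEvent Caspase 3/7 Green signal by high content imaging, gain-of-signal indicating apoptosis. MCF-7 cells, DMEM + 10% FBS, eight-point dilution series, 6 h exposure. Curves fitted bidirectionally relative to DMSO negative control.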
`CCC1(c2ccccc2)C(=O)N=C(O)NC1=O` (stereo not given): the result was inactive.
On the same count and under the same terms, the result for `Nc1ccc2ccccc2c1` reads “inactive”; that for `CC(C)(C)N(NC(=O)c1ccc(Cl)cc1)C(=O)c1ccccc1`, “inactive”; that for `CC1(C)CN=C(NN=C(/C=C/c2ccc(C(F)(F)F)cc2)/C=C/c2ccc(C(F)(F)F)cc2)NC1`, “inactive”.
The same measure, in the same setting: the same measure for `c1ccc2c(c1)Nc1ccccc1S2`: “inactive”.

The nature of the next test: CCTE_Harrill_HTTr_CellCount_MCF7: CCTE's Cell Proliferation Assessment for the High-Throughput Transcriptomics (HTTr) Platform, Harrill Lab (AID 2284012).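 Further: cells exposed to compound for six hours; intended direction is loss of nuclei count meaning fewer cells.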 In outline:
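MCF-7 cells were exposed for 6 h to an eight-point dilution series; Hoechst-labeled nuclei were counted by high content imaging. Curves were fitted bidirectionally against DMSO as negative control and baseline, with signal loss indicating reduced cell count.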
In the case of `CC(C)(C)c1ccc(O)cc1`, the result was inactive.
Still for that read-out and setting: the same measure for `CCOP(=S)(OCC)SCSCC`: “inactive”.
Still for that read-out and setting: the result for `CCOc1ccc(C(C)(C)COCc2cccc(Oc3ccccc3)c2)cc1` reads “inactive”; that for `Cc1ccc(N)cc1N`, “inactive”.
On the same count and under the same terms, the same measure for `CC(Cl)(Cl)C(=O)O`: “inactive”; for `c1cc2c3c(cccc3c1)CC2`: “inactive”.
For the compound `CCN(CC)c1ccccc1`, the compound was called inactive.
Still for that read-out and setting: the same measure for `O=P(OCC(Br)CBr)(OCC(Br)CBr)OCC(Br)CBr` (stereo not given): “inactive”; for `[N-]=[N+]=[N-]`: “inactive”.
On the same count and under the same terms, the result for `O=C(O)C1C(C(=O)O)C2(Cl)C(Cl)=C(Cl)C1(Cl)C2(Cl)Cl` (stereo not given) reads “inactive”; that for `ClC(Cl)(Cl)c1ccccc1`, “inactive”; that for `ClC1=C(Cl)C2(Cl)C3C(Cl)C(Cl)CC3C1(Cl)C2(Cl)Cl` (stereo not given), “inactive”.
The same measure, in the same setting: the same measure for `CCCCN(CC)C(=O)SCCC`: “inactive”; for `CCCCC(CC)COP(=O)(Oc1ccccc1)Oc1ccccc1` (stereo not given): “inactive”.
As for `CCOP(=S)(Oc1ccc([N+](=O)[O-])cc1)c1ccccc1` (stereo not given), the compound was called inactive.
The same measure, in the same setting: the same measure for `CCC1(c2ccccc2)C(=O)N=C(O)NC1=O` (stereo not given): “inactive”; for `Nc1ccc2ccccc2c1`: “inactive”.
On the same count and under the same terms, the same measure for `CC(C)(C)N(NC(=O)c1ccc(Cl)cc1)C(=O)c1ccccc1`: “inactive”; for `CC1(C)CN=C(NN=C(/C=C/c2ccc(C(F)(F)F)cc2)/C=C/c2ccc(C(F)(F)F)cc2)NC1`: “inactive”; for `c1ccc2c(c1)Nc1ccccc1S2`: “inactive”.
